# Rows were chosen to be rich in hits. Some 3.6% of all compounds tested hit in one or more screens of this group.
# TGFb SMAD3 inh – TGF-b pathway inhibition; 410,000 compounds, 1.2% hits; Potency, µM (top dose mostly 46.1 µM), actives largely listed as inhibitors; HepG2 CAGA-GFP TGF-b/SMAD3 reporter, GFP fluorescence, 18 h; TGF-beta stimulated, 500 pg/mL final; AID 588855; also: nearly all actives have a fitted effect of over 65% in size
#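 Inhibition was scored as loss of TGF-beta-induced (500 pg/mL final, 18 hours, 37 degrees C) GFP in HEPG2 cells carrying a CAGA-GFP reporter, in DMEM with 1% FBS. Well GFP was summed per cell; Activity was normalised to unstimulated and stimulated DMSO wells, then concentration-response fitting.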
# A549 tox-1 – A549 cytotoxicity, counter-screen for Nrf2 inhibitors; 390,000 compounds, 0.16% hits; A549 ARE-Fluc cells, CellTiter-Fluor viability, 18-24 h; Potency, µM (doses to about 46 µM), actives largely listed as inhibitors
#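 A549 ARE_Fluc cells in 5% FBS OPTI-MEM were exposed to compounds in concentration-response for 18-24 h at 37 deg C. Viability was read by CellTiter-Fluor fluorescence (Ex 405/Em 525) after 30 min, before the luciferase read.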
# Nrf2 block – Nrf2 pathway inhibition | Potency, µM (series often up to 46 µM), actives largely listed as inhibitors | A549 ARE-Fluc reporter, luciferase luminescence, 18-24 h | AID 504444 | 360,000 compounds, 2.1% hits; also: nearly all actives have a fitted effect of over 60% in size
#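 Reporter: ARE-Fluc in A549. Exposure: 18-24 h, 37 °C, 5% CO2, 5% FBS OPTI-MEM. Readouts: fluorescent cytotoxicity (CellTiter-Fluor), then luminescent Nrf2 signal after BugLite.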
# Nrf2 ARE act – Nrf2 pathway activation | AREc32 ARE-luciferase reporter (MCF7-derived line), luminescence, 24 h | Potency, µM (highest dose often 46.1 µM), actives largely listed as activators | 410,000 compounds, 0.31% hits; also: nearly all actives have a fitted effect of over 65% in size
#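 Nrf2 activation is followed as ARE-luciferase induction in the AREc32 line after one day of compound treatment; luminescence is read with Steady-Glo.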
# HepG2 tox-1 – HepG2 cytotoxicity, counter-screen for TGF-b inhibitors; HepG2 CAGA-GFP viability, ATP luminescence, 18 h; Potency, µM (doses to about 46.1 µM), most hits filed as cytotoxic; 410,000 compounds, 0.76% hits; AID 588856
#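 HepG2 CAGA-GFP cells (1000/well, DMEM with 1% FBS) received compound, then TGF-beta at 500 pg/mL final, and were incubated 18 hours at 37 degrees C. Viability was read by CellTiter-Glo luminescence. Media-only wells were set as complete cell-killing and DMSO as no toxicity.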
# FLuc enzyme inh – firefly luciferase inhibition, Nrf2 hit validation; Potency, µM (top dose mostly 57.5 µM), most hits filed as inhibitors; purified firefly luciferase, luminescence inhibition; 1,400 compounds, 4% hits; AID 720522; shares compounds with Nrf2 block; also: nearly all actives have a fitted effect of over 65% in size
# Target sequence (P08659 whole entry, looked up): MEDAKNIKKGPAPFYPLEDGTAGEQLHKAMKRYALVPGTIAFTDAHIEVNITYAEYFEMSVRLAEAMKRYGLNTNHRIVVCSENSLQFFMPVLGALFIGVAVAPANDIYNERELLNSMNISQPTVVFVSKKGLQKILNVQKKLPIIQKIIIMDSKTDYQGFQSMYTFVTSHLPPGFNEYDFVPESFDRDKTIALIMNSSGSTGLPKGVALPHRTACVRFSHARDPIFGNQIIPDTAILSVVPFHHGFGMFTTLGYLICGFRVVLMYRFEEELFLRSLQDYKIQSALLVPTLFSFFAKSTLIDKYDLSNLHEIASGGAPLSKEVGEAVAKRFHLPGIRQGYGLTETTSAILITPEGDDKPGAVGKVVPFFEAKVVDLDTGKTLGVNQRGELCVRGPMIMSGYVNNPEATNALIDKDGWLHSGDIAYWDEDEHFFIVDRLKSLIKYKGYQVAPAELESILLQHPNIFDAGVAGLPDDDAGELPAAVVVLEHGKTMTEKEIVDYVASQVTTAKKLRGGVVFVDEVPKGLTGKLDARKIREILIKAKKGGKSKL
# A549 tox-2 – counter-screen for Nrf2 inhibitors: cytotoxicity in A549 ARE cells. shares compounds with Nrf2 block. A549 ARE-Fluc cells, cytotoxicity counterscreen. Potency, µM (doses to about 46.1 µM), usual class: inhibitors. 1,400 compounds, 2% hits. AID 720523;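 also: cells exposed to compounds for 18 to 24 hours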
# Nrf2 ARE inh – Nrf2 inhibition confirmed, A549 ARE-luciferase | A549 ARE-firefly luciferase reporter, luminescence | 1,400 compounds, 74% hits | Potency, µM (titrated, usually from 46.1 µM), most hits filed as inhibitors | shares compounds with Nrf2 block; also: nearly all actives have a fitted effect of over 65% in size
# TGFb confirm – confirmation of TGF-b signaling inhibitors in HepG2 reporter cells | shares compounds with TGFb SMAD3 inh | 1,600 compounds, 63% hits | HepG2 CAGA-GFP TGF-b reporter, GFP fluorescence, 18 h; cells stimulated with TGF-beta, 500 pg/mL | Potency, µM (doses to about 46.1 µM), actives largely listed as inhibitors; also: nearly all actives have a fitted effect of over 65% in size
# HepG2 tox-2 – counter-screen for TGF-b inhibitors: cytotoxicity in HepG2 cells; shares compounds with TGFb SMAD3 inh; HepG2 CAGA-GFP viability, ATP luminescence, 18 h; cells stimulated with TGF-beta, 500 pg/mL; Potency, µM (doses to about 46.1 µM), most hits filed as inhibitors; 1,600 compounds, 27% hits; AID 720535; also: nearly all actives have a fitted effect of over 70% in size
# CCL64 TGFb inh – TGF-b inhibition, CCL64 orthogonal assay | shares compounds with TGFb SMAD3 inh | CCL64 CAGA-GFP reporter, TGF-b stimulated, GFP fluorescence, 18 h | Potency, µM (titrated, usually from 46.1 µM), usual class: inhibitors | 1,600 compounds, 41% hits; also: nearly all actives have a fitted effect of over 65% in size
# COP TGFb inh – validation of TGF-b inhibitors in HepG2 COP promoter reporter | shares compounds with TGFb SMAD3 inh | HepG2 COP-GFP TGF-b reporter, GFP fluorescence, 18 h; cells stimulated by added recombinant TGF-beta | Potency, µM (top dose mostly 46.1 µM), actives largely listed as inhibitors | 1,600 compounds, 3% hits | AID 720537; also: nearly all actives have a fitted effect of over 70% in size
# A number is an active result; n = inactive; u = inconclusive; x = no result shown; ! = repeats disagree. Calls follow the shape of the dose curve; as a rule, active = well fitted curve in the direction sought with a large enough effect; inconclusive = small, poorly fitted or top-dose-only effect, or another doubt; inactive = no such curve, though single readings can be large; an effect the other way counts as inactive or inconclusive.
SMILES,TGFb SMAD3 inh,A549 tox-1,Nrf2 block,Nrf2 ARE act,HepG2 tox-1,FLuc enzyme inh,A549 tox-2,Nrf2 ARE inh,TGFb confirm,HepG2 tox-2,CCL64 TGFb inh,COP TGFb inh
CC[n+]1c(/C=C/N(C)c2ccccc2)oc2ccc(F)cc21,n,n,6.5µM,n,n,n,n,5.8µM,x,x,x,x
CC(=O)Nc1ccccc1OCC(=O)c1cc(C)n(Cc2cccs2)c1C,n,u,0.41µM,n,n,15µM,n,n,x,x,x,x
CC(Oc1ccc(Br)cc1)C(=O)Nc1ccncc1 (centres undefined),n,n,8.2µM,n,n,n,n,x,x,x,x,x
O=C(O)CCC(=O)N1CCc2cc(S(=O)(=O)N(CCc3ccccc3)Cc3ccccc3)ccc21,n,n,n,n,n,x,x,x,x,x,x,x
CCn1c(P(C)(=O)O)nc2cc(NC(=O)c3ccccc3Cl)ccc21,n,n,n,n,n,x,x,x,x,x,x,x
Cc1cc(C)nc(NCCCc2ccccc2)n1,n,n,n,n,n,x,x,x,x,x,x,x
O=C(/C=C/c1ccccc1Cl)Nc1cccc(O)c1,n,n,n,n,n,x,x,x,x,x,x,x
COc1ccc(-c2csc(NC(=O)c3ccccc3NS(=O)(=O)c3ccc(F)c(F)c3)n2)cc1,1.8µM,u,2.9µM,n,n,u,u,4.1µM,2.3µM,1.5µM,1.8µM,n
O=C(CSC1=NCCS1)Nc1ccnc2ccccc12,u,n,5.2µM,n,n,n,n,7.3µM,10µM,n,n,n
COc1ccc(C(=O)N/C(=C\c2ccco2)C(=O)NCc2cccnc2)cc1,n,n,n,n,n,x,x,x,x,x,x,x
O=C(COc1cccc(F)c1)N[C@@H](Cc1ccccc1)c1nc2ccccc2[nH]1,u,n,u,n,n,x,x,x,u,n,n,n
COc1ccc2nc(C)cc(Sc3nc4ccccc4s3)c2c1,u,n,u,u,n,x,x,x,x,x,x,x
COc1ccc(NS(=O)(=O)c2ccc(NC(=O)c3ccc(N(C)S(C)(=O)=O)cc3)cc2)c(OC)c1,u,n,1.8µM,n,n,n,n,2.6µM,x,x,x,x
COc1ccc2[nH]c3c(C)c4ccncc4c(C)c3c2c1,3.5µM,u,8.2µM,n,11µM,n,u,2.6µM,2.3µM,4.1µM,2.6µM,u
O=C(Nc1ccc(Br)cc1)c1cccc(S(=O)(=O)Nc2cnc3ccccc3c2)c1,13µM,u,2.9µM,n,n,u,n,18µM,8.2µM,u,23µM,n
OCC1OC(n2cnc3c(NCc4ccco4)ncnc32)C(O)C1O (centres undefined),5µM,u,7.3µM!,u,n,n,n,4.1µM,5.8µM,18µM,12µM,n
O=[N+]([O-])c1cccc2nc3ccccc3c(NCCCn3ccnc3[N+](=O)[O-])c12,0.11µM,u,0.15µM,n,n,u,u,x,0.1µM,0.21µM,0.16µM,n
CC(C)(C)c1ccc(C(=O)N2CCCCCC2=O)cc1,n,n,9.2µM,n,n,u,n,3.7µM,x,x,x,x
COc1ccc(CCn2c(=N)c(S(=O)(=O)c3ccc(Cl)cc3)cc3c(=O)n4ccccc4nc32)cc1,n,n,n,n,n,x,x,x,x,x,x,x
Cc1cccc(/C=N/NC(=O)c2ccc(NC(=O)c3ccc(F)cc3)cc2)n1,n,n,n,n,n,x,x,x,x,x,x,x
CCC[C@H]1NC(=O)[C@H](C)N(C)C(=O)C(C)(C)C(=O)C(C)NC(=O)[C@H](Cc2ccc(OC)cc2)N(C)C(=O)[C@H](C(C)C)N(C)C(=O)CNC(=O)[C@H](CC(C)C)N(C)C(=O)CNC(=O)[C@H]([C@@H](C)CC)OC(=O)[C@H]1C (some centres undefined),1.1µM,1.5µM,1µM,n,n,n,u,1.8µM,0.37µM,u,0.29µM,n
CCN(CC)c1ccc(/C=C/c2ccc3ccc(OC)cc3[n+]2CC)cc1,6.3µM,u,4.6µM,n,n,n,u,5.2µM,2.9µM,u,2.6µM,n
CC1Cc2ccccc2N1S(=O)(=O)c1cccc(C(=O)NCc2ccncc2)c1 (centres undefined),u,n,u,n,n,x,x,x,x,x,x,x
COc1cccc2c1C(=O)c1c(O)c3c(c(O)c1C2=O)CC(O)(C(C)=O)CC3OC1CC(N(C)C)C(O)C(C)O1 (centres undefined),0.79µM,u,2.3µM,n,n,n,u,1µM,0.26µM,0.33µM,1µM,u
COc1cc(/C=C/c2sc3ccccc3[n+]2CCCS(=O)(=O)[O-])ccc1O,u,12µM,u,n,n,x,x,x,x,x,x,x
SMILES,TGFb SMAD3 inh,A549 tox-1,Nrf2 block,Nrf2 ARE act,HepG2 tox-1,FLuc enzyme inh,A549 tox-2,Nrf2 ARE inh,TGFb confirm,HepG2 tox-2,CCL64 TGFb inh,COP TGFb inh
CCOC(=O)c1ccc(N2C(=O)c3n[nH]c(-c4ccco4)c3C2c2ccc([N+](=O)[O-])cc2)cc1 (centres undefined),u,n,u,n,n,x,x,x,x,x,x,x
COc1ccc2[nH]c3c(c2c1)CCN1C(=O)C(CC(=O)NCCCn2ccnc2)C[C@H](C(=O)N2CCOCC2)[C@@]31CCC1CCCC1 (some centres undefined),u,n,n,n,n,x,x,x,x,x,x,x
C[C@H]1C[C@H]2[C@@H]3CCC4=CC(=O)C=C[C@]4(C)[C@@]3(F)[C@@H](O)C[C@]2(C)[C@@]1(O)C(=O)CO,n,n,0.016µM,n,n,n,n,0.0052µM,x,x,x,x
CN(C)c1ccc(/C=C/c2cc[n+]([O-])c3ccccc23)cc1,n,x,x,x,n,x,x,x,x,x,x,x
CCc1noc(C)c1C(=O)Nc1nc(-c2ccc(OC)cc2OC)cs1,n,n,8.2µM,n,n,x,x,x,x,x,x,x
CCC1C(=O)n2nc(-c3ccccc3)cc2N=C1C (centres undefined),n,n,u,n,n,x,x,x,x,x,x,x
CCC(=O)N1CCc2cc(S(=O)(=O)CCC(=O)N3CCN(c4ccc(F)cc4)CC3)ccc21,n,n,n,n,n,x,x,x,x,x,x,x
COc1cc(OC)c(OC)cc1/C=N/Nc1ccc(Cl)nn1,n,n,n,n,n,x,x,x,x,x,x,x
